Records with an inconclusive call do not appear. A number with no mark means an inactive call. Activity calls are given as the source filed them. Calls follow the shape of the dose curve; as a rule, active = well fitted cell-killing curve with a large enough effect; inconclusive = small, poorly fitted or top-dose-only effect; inactive = flat fitted curve, though single readings scatter.

From PubChem BioAssay (NCATS) come the findings set out here.
% is scaled to controls: 0 for no effect and ±100 for the full control effect; potency is read from the fitted curve at half-maximal effect.

The test is described as follows: Cell Viability - H-4-II-E (AID 543). Also: nearly all actives have a fitted effect of over 35% in size. The following applies: H-4-II-E rat hepatoma viability; series mostly up to 92.2 µM; activity change, negative = cytotoxic: at the top concentration. An excerpt: NIH Chemical Genomics Center [NCGC]
NIH Molecular Libraries Screening Centers Network [MLSCN]
National Institutes of Environmental Health Sciences [NIEHS]
National Toxicology Program [NTP]
We have developed a 1536-well cell-based assay for quantitative high throughput screening (qHTS) against a number of cell lines to determine in vitro cytotoxicity of small molecules. This particular assay uses the H-4-II-E cell line which is derived from rat hepatoma.
NCGC Assay Protocol Summary:
The CellTiter-Glo luminescent cell viability assay (Promega) is a homogeneous method to measure the number of viable cells in culture. The end point readout of this assay is based on quantitation of intracellular ATP, an indicator of metabolic activity, using the luciferase reaction. Luciferase catalyzes the oxidation of beetle Luciferin to oxyluciferin and light in the presence of ATP. The luminescent signal is proportional to amount of ATP present.
Using the CellTiter-Glo luminescent cell viability assay, the amount of cellular ATP was measured in the H-4-II-E cell line with complete culture medium following compound treatment for 40 hours. The assay was performed in opaque white Kalypsys 1536-well plates. In the screen, tamoxifen and doxorubicin were used as positive controls. Library compounds were measured for their ability to cause acute toxicity in the cell line, as reflected by a decrease in intracellular ATP levels, in a concentration-dependent manner. […] AC50 values were determined from concentration-response data modeled with the standard Hill equation.
qHTS protocol fo CellTiter Glo H-4-II-E cellular assay
[Step] [Parameter] [Value] [Description]
1. Reagent; 5 uL; 1500 H-4-II-E cells/well
2. Time; 5 hr; 37 °C incubation
4. Controls; 23 nL; Tamoxifen 0.34 uM to 100 uM & Doxorubicin 0.02 nM to 100 uM
5. Time; 40 hr; 37 °C incubation
6. Reagent; 5 uL; CellTiter Glo reagent
7. Time; 20 min; Room Temperature
8. Detection; Luminescence; Viewlux plate reader
Keywords: cell viability, cytotoxicity, H-4-II-E cell line, luminescence, NTPHTS, NTPHTS_NCGC, NIEHS, EPA, DSSTox, MLSMR, MLSCN, NIH Roadmap, qHTS, NCGC
Turning to `Nc1ccc(S(=O)(=O)Nc2nccs2)cc1`, the “activity change, negative = cytotoxic” value was -7.31%.
Same read-out and setting: the figure for `CCCCOC(=O)c1ccc(O)cc1` is -15.5%; for `NCCNCCNCCNCCN` it is -11.6%; for `[Cl][In]([Cl])[Cl]` it is -4.74%.
Still for that read-out and setting: then `Cc1cc(CC(=O)O)n(C)c1C(=O)c1ccc(Cl)cc1`, with -12.4%.
Regarding `NC(=O)N/N=C/c1ccc([N+](=O)[O-])o1`, the Potency was 31.6 µM (active).
As for `O=C1O[C@H]([C@@H](O)CO)C(O)=C1O`, the “activity change, negative = cytotoxic” value was -8.24%.
For `CC12CCC(CC1)C(C)(C)O2`, the “activity change, negative = cytotoxic” value is -4.44%.
Same read-out and setting: the figure for `CC1(C)[C@@H]2CC[C@@]1(C)C(=O)C2` is 4.81%.
Consider `CCCCCCCCCCCCOS(=O)(=O)O`, for which the Potency entry was “inactive”.
On to `Cc1cc2nc3c(=O)[nH]c(=O)nc-3n(C[C@H](O)[C@H](O)[C@H](O)CO)c2cc1C`, for which the “activity change, negative = cytotoxic” value was 6.23%.
On the same count and under the same terms, the figure for `O=C1c2c(O)cccc2Cc2cccc(O)c21` is 6.93%; for `NCCNCCNCCN` it is -0.76%.
As to `Cc1c(O)cccc1C(=O)N[C@@H](CSc1ccccc1)[C@H](O)CN1C[C@H]2CCCC[C@H]2C[C@H]1C(=O)NC(C)(C)C`, the Potency was 31.6 µM (active).
On to `Oc1cccc(O)c1`, for which the “activity change, negative = cytotoxic” value was -2.47%.
Take `COc1ccccc1O`: the Potency entry was “inactive”.
